# Laboratory results as given in PubChem BioAssay (Tox21).
# Where “and” joins values, the source holds several entries; their conditions need not be identical. Equal values may be shown once. Records with an inconclusive call do not appear. Entries that show only a call come without a potency. Calls of active or inactive are those of the source. Calls follow the shape of the dose curve; as a rule, active = well fitted activation curve with a large enough effect in the repeat runs; inconclusive = weak or mixed curves; inactive = flat fitted curve, though single readings scatter.
# Experiment: A CellTox Green Cytotoxicity Assay to monitor cytotoxicity in HEK293 cells - 16 hour (AID 1224888); also: nearly all actives have a fitted effect of over 35% in size
# Conditions: CellTox Green fluorescence; series mostly up to 76.8 µM
# Text: National Center for Advancing Translational Sciences [NCATS]
# NIH Chemical Genomics Center [NCGC]
# U.S. Environmental Protection Agency [EPA]
# National Institutes of Environmental Health Sciences [NIEHS]
# National Toxicology Program [NTP]
# Cell-based models are critical for drug discovery. Determining the natural cytotoxic effects resulting from test compounds is an essential research activity. A CellTox Green Cytotoxicity Assay to monitor cytotoxicity in real time of continues cell culture during 40 hours of the compound treatment was used to screen Tox21 10K library compounds in Hek293 cells. CellTox Green Cytotoxicity Assay is a nonlytic, homogeneous, biofluorescent method to measure cytotoxicity in cell culture after experimental manipulation. The assay system uses a proprietary asymmetric cyanine dye that is excluded from viable cells but preferentially stains the dead cell's DNA. […] Viable cells produce no appreciable increases in fluorescence. Therefore, the fluorescence signal produced by the binding interaction with dead cell DNA is proportional to cytotoxicity.
# The mixture of Hek293 cell suspension and reagents were dispensed at 600cells/6 ul/well in 1536-well tissue culture treated black solid bottom plates using a Multidrop dispenser. After the assay plates were incubated at a 37 C/5% CO2 incubator for 5 hours, 23 nL of compounds dissolved in DMSO, positive and negative controls was transferred to the assay plate by a pintool work station. The plates were incubated at 37 C for 40 hours. The fluorescence intensity were measured at 0h, 8h, 16h, 24h, 32h and 40h time points using ViewLux plate reader during compound treatment.
# Potency is read from the fitted curve at half-maximal effect.
SMILES,Potency,activity change
CCOP(=S)(S)OCC,inactive,–
O=C(Cl)OCCOCCOC(=O)Cl,inactive,–
O=C(O)c1ccc(=O)[nH]c1,inactive,–
CC(C)(C)CC(C)(C)c1ccc(O)cc1,21.9 µM (active) and 21.3 µM (active),–
CCCCC(CC)COC(=O)c1c(Br)c(Br)c(Br)c(Br)c1C(=O)OCC(CC)CCCC (stereo not given),inactive,–
C=CC(=O)NC(C)(C)CC(C)=O,inactive,–
CCc1cnc(C2=NC(C)(C(C)C)C(=O)N2)c(C(=O)O)c1 (stereo not given),inactive,–
C[C@H]1O[C@H](OC2[C@@H](O)[C@@H](O)C(O)[C@H](O)[C@H]2O)[C@@H](N)C[C@@H]1N=C(N)C(=O)O (stereo not given in full),inactive,–
CCNC(=O)NC(=O)/C(C#N)=N/OC,inactive,–
O=C([O-])c1ccccn1.O=C([O-])c1ccccn1.O=C([O-])c1ccccn1.[Cr+3],inactive,–
COC(=O)Cc1ccccc1,inactive,–
O=C(Cc1ccccc1)c1ccccc1,inactive,–
CC[N+]1(C)CCCC(OC(=O)C(O)(c2ccccc2)c2ccccc2)C1 (stereo not given),inactive,–
O=S(=O)(c1ccccc1)c1ccccc1,inactive,–
CCCCCCCCCCCCN=C(N)N,–,"7.85% [at 2.72 µM, active compounds read high] (inactive)"
O=[N+]([O-])c1cc(Cl)c(Cl)cc1Cl,inactive,–
CCCCC1C(=O)NC(=O)N(C2CCCCC2)C1=O (stereo not given),inactive,–
CCc1ccccc1N,inactive,–
CC(C)CCCCCCCOC(=O)c1ccccc1C(=O)OCCCCCCCC(C)C,inactive,–
O=[N+]([O-])O[C@H]1CO[C@H]2[C@@H]1OC[C@H]2O[N+](=O)[O-],inactive,–

SMILES,Potency,activity change
ClCc1ccccc1Cl,inactive,–
C[CH2][Hg][S]c1ccccc1C(=O)O,4.77 µM (active),–
COc1ccccc1N1CCNCC1,inactive,–
C=C(C)C(=O)OCCCCOC(=O)C(=C)C,inactive,–
CN1CC[C@]23c4c5ccc(O)c4O[C@H]2[C@@H](O)CC[C@H]3[C@H]1C5,inactive,–
N#CC(C#N)=Cc1ccc(O)c(O)c1,inactive,–
OCCSSCCO,inactive,–
CC(C)(C)NCC(O)c1ccccc1Cl (stereo not given),inactive,–
CC(C)(C)c1ccc(CCOc2ncnc3ccccc23)cc1,inactive,–
C=CCOCC1CO1 (stereo not given),inactive,–
Nc1cccc2ccccc12,inactive,–
CN1C(=O)CN=C(c2ccccc2)c2cc([N+](=O)[O-])ccc21,inactive,–
Cc1cccc(C)c1NC1=NCCCS1,inactive,–
Nc1ccccc1C(=O)OCC(O)CO (stereo not given),inactive,–
C[N+](C)(C)CC1CO1 (stereo not given),inactive,–
CCCBr,inactive,–
CCCC[N+](CCCC)(CCCC)CCCC,inactive,–
CCC1(CCC(C)C)C(=O)NC(=O)NC1=O,inactive,–
O=C1NC(=O)C(=O)C(=O)N1,inactive,–
COc1cc(CC(C)N)c(OC)cc1Br (stereo not given),inactive,–
